SARS PLP yeast – qHTS of Yeast-based Assay for SARS-CoV PLP; 0.19% of 330,000 active; S. cerevisiae expressing SARS-CoV PLpro, growth rescue; AID 485353, 2010; Potency, µM (series often up to 32.9 µM), usual class: activators; calls by dose curve; further: nearly all actives have a fitted effect of over 55% in size
Shiga inhibitor – A qHTS for Small Molecule Inhibitors of Shiga Toxin; Vero cells, Shiga toxin protein synthesis inhibition reporter; 9.2% of 290,000 active; inhibition, % at 38.7 µM; AID 2315, 2010; in the data active means inhibition mostly above about 28%, no sharp cut-off; inactive means mostly below about 43%
CHX counter – Cycloheximide Counterscreen for Small Molecule Inhibitors of Shiga Toxin; cell reporter, cycloheximide protein synthesis inhibition counterscreen; max response, %; 12% of 300,000 active; AID 2314, 2010; in the data active means max response mostly above about 13%, no sharp cut-off; inactive means mostly below about 14%; further: read at 38.3 µM for the half of the compounds with a filed dose
Pf growth 48h – Primary qHTS for delayed death inhibitors of the malarial parasite plastid, 48 hour incubation | P. falciparum luciferase growth in erythrocytes, 48 h | Potency, µM (highest dose often 28.7 µM), most hits filed as inhibitors | 5.9% of 310,000 active
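Parasite viability was followed by luminescence of a genomically integrated firefly luciferase. Cultures held 0.1% parasitemia at 2% hematocrit (final), incubated under 5% CO2 at 37 C.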
Pf growth 96h – Primary qHTS for delayed death inhibitors of the malarial parasite plastid, 96 hour incubation. P. falciparum luciferase reporter growth, 96 h. Potency, µM (doses to about 28.7 µM), most hits filed as inhibitors. 6.9% of 320,000 active
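Two-generation exposure (96 h) targets delayed-death phenotype. Reporter parasites carrying integrated firefly luciferase, in red cells at 2% hematocrit and 0.05% parasitemia final, kept at 37 C, 5% CO2; luminescence loss indicates inhibition.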
AMA1 RON2 block – qHTS for Inhibitors of AMA1-RON; Towards Development of Antimalarial Drug Lead: Primary Screen; Plasmodium falciparum AMA1 (3D7) - RON2 peptide interaction; Potency, µM (highest dose often 58.2 µM), most hits filed as inhibitors; AlphaScreen AMA1-biotinylated RON2 peptide binding; 0.2% of 360,000 active; further: nearly all actives have a fitted effect of over 45% in size
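AMA1 (3D7) with his tag at 25 nM final met compounds first, then biotinylated RON2 peptide at 25 nM; detection used donor plus acceptor beads, 10 µg/mL apiece, read by AlphaScreen after 30 min at room temperature.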
Large screens that a line does not name were inactive. Sampled rows, rich in hits. Any-hit rate of the full collection: about 19%. Unless noted, the call rests on the fitted dose curve; in most records, active means well fitted curve in the direction sought with a large enough effect; inconclusive means small, poorly fitted or top-dose-only effect, or another doubt; inactive means no such curve, though single readings can be large; an effect the other way counts as inactive or inconclusive.

CCCC/C=C/[C@H](C)[C@@](C)(COC(=O)c1ccc(Br)cc1)Cc1ccccc1	none (no result: SARS PLP yeast, Pf growth 48h, Pf growth 96h, AMA1 RON2 block)
CC1Sc2ccc(C(=O)O)cc2NC1=O (stereo not drawn)	none (no result: Pf growth 96h)
Cc1cccc(NC(=O)Cc2coc3ccc4ccccc4c23)n1	Pf growth 48h inconclusive, AMA1 RON2 block inconclusive (no result: Pf growth 96h)
COc1cc(/C=N\NC(=O)c2ccc(-c3ccccc3)cc2)cc(OC)c1O	CHX counter 15, Pf growth 48h 9.3µM
Cc1ccc(S(=O)(=O)N2CCC[C@H]2C(=O)OC(C)C(=O)Nc2ncc(Cl)cc2Cl)cc1 (stereo partly drawn)	none
Cc1ccc(-c2nc3[nH]c(=O)cc(NC(=O)C(C)C)n3n2)cc1	Pf growth 48h 0.29µM, Pf growth 96h 0.083µM
Cc1ccc(NC(=O)COc2ccc3c(c2)OCO3)c(Cl)c1	none (no result: Shiga inhibitor, CHX counter)
Cc1cccc(NCc2ccc(Br)cc2)n1	Shiga inhibitor 109, CHX counter 35
CCC(=O)c1ccc(SC(=O)N(C)C)cc1O	CHX counter 14.8
CCCCCc1ccc(OCCCC[n+]2ccccc2)c(CCCCC)c1	Pf growth 48h 0.928µM
CCCCCCCNC(=O)C1(CC2CC(c3cccc(Br)c3)=NO2)CCN(C(=O)C2CCCC2)CC1 (stereo not drawn)	Pf growth 48h 5.22µM, Pf growth 96h 9.28µM (no result: Shiga inhibitor, CHX counter)
CCc1nc(SCC(=O)c2ccccc2)c2ccccc2n1	Pf growth 48h inconclusive, Pf growth 96h inconclusive
O=c1c2ccccc2c(C=Nc2cccc(S(=O)(=O)NCc3ccco3)c2)c(O)n1-c1ccc(Cl)cn1	Shiga inhibitor 51, CHX counter 44, Pf growth 48h 15µM, Pf growth 96h inconclusive
O=C(NN=Cc1ccc(OC(F)F)cc1)c1ccc(NS(=O)(=O)c2cccs2)cc1	none (no result: Shiga inhibitor, CHX counter, Pf growth 48h, Pf growth 96h)
CCc1cc(C(=O)N=Nc2c(O)[nH]c3c(Br)cc(Br)cc23)c2ccccc2n1	Pf growth 96h 4.7µM
CCN(CCCn1c(SCC#N)nc2ccccc2c1=O)c1ccccc1	Pf growth 48h inconclusive, AMA1 RON2 block inconclusive (no result: Pf growth 96h)
OCCC1CN(Cc2cnc(-c3ccccc3)s2)CCN1Cc1ccccc1 (stereo not drawn)	Pf growth 96h 12µM
O=C(Oc1ccc(/C=N/NC(=O)c2ccccc2O)cc1)c1ccccc1	CHX counter 16, Pf growth 96h 6.6µM (no result: Pf growth 48h)
Oc1cccc2c(NC(=S)Nc3ccc(OC(F)F)cc3)cccc12	Shiga inhibitor 88.4, CHX counter 74.1, Pf growth 96h inconclusive
COc1ccc(NC(=O)CSc2nnc(Cn3cnc([N+](=O)[O-])n3)n2C)cc1	none
Cc1cc(Br)c(NC(=O)COC(=O)C2CCCCC2)c(Br)c1	none (no result: Shiga inhibitor, CHX counter, Pf growth 48h, Pf growth 96h)
COc1ccccc1C(CNC(=O)c1cccc(NS(=O)(=O)c2ccc(C)c(F)c2)c1)N(C)C (stereo not drawn)	Pf growth 48h inconclusive, Pf growth 96h 9.3µM (no result: Shiga inhibitor, CHX counter)
COc1cc(C(C[N+](=O)[O-])c2c(C)[nH]c3ccccc23)cc(OC)c1OC (stereo not drawn)	Pf growth 48h 13.1µM
CCCS(=O)(=O)NC(=O)C1(C)CCCN(C(=O)c2cc(OC)ccc2Br)C1 (stereo not drawn)	none (no result: SARS PLP yeast, Shiga inhibitor, CHX counter, Pf growth 48h, Pf growth 96h)
Cn1cc(CC(=O)N2CCN(c3ccccc3F)CC2)c2ccccc21	Pf growth 96h inconclusive (no result: Pf growth 48h)
C=C1C(=O)O[C@H]2[C@H]1[C@H](OC(=O)/C(C)=C\C)C[C@]1(CO1)[C@@H]1[C@H](OC(C)=O)C=C(C)[C@]21O	none (no result: SARS PLP yeast, Shiga inhibitor, CHX counter, Pf growth 48h, Pf growth 96h)
CCc1ccc(NC(=O)C2(c3ccccc3)CC2(Cl)Cl)cc1 (stereo not drawn)	Pf growth 48h inconclusive, Pf growth 96h 3.29µM
Nc1nc(CSC(=S)N2CCOCC2)nc(Nc2ccc(F)cc2)n1	none
Cc1cc(C(=O)CCl)c(C)n1-c1c(C)n(C)n(-c2ccccc2)c1=O	Pf growth 48h 8.3µM, Pf growth 96h 6.6µM
COc1cccc(-c2nc(C(=O)NCC3CCCO3)cc3c2[nH]c2ccccc23)c1 (stereo not drawn)	Pf growth 48h inconclusive, Pf growth 96h 8.28µM
O=C(CSc1nc2[nH]ncc2c(=O)[nH]1)Nc1ccc(OC(F)(F)F)cc1	Pf growth 96h inconclusive (no result: SARS PLP yeast, Shiga inhibitor, CHX counter)
CN(C)C(N)=NCCC[C@H](N)C(=O)O	none (no result: SARS PLP yeast, Shiga inhibitor, CHX counter, Pf growth 48h, Pf growth 96h)
COc1cc(SC)ccc1C(=O)Nc1ccc(OCC(=O)N2CCOCC2)cc1	Shiga inhibitor 61, CHX counter 17
C/C=C/c1ccc(OCCOc2cccc3cccnc23)c(OC)c1	CHX counter 21.6
OC(c1cccnc1)c1nc(/C=C/c2ccc(C(F)(F)F)cc2)cs1 (stereo not drawn)	none (no result: SARS PLP yeast, Shiga inhibitor, CHX counter, Pf growth 48h, Pf growth 96h)
N#Cc1ccc(C(=O)CSc2n[nH]c(=O)n2Cc2ccco2)cc1	Pf growth 48h inconclusive
O=C(O)c1nc2ccccc2nc1C(=O)O	Shiga inhibitor 81, CHX counter 46, Pf growth 96h inconclusive
CCc1ccc(CNCc2ccc(OCC(O)CN(C)Cc3ccccc3)cc2)nc1 (stereo not drawn)	Pf growth 48h inconclusive, Pf growth 96h inconclusive
COC(=O)CCCC1=CC2=CC(=O)C(C)(OC(=O)c3cccs3)C(=O)C2=CN1Cc1ccc2c(c1)OCO2 (stereo not drawn)	Pf growth 48h 13µM, Pf growth 96h inconclusive
CC1CCCCN1C(=O)Cn1c(=O)oc2cc(S(=O)(=O)N3CCCC3)ccc21 (stereo not drawn)	Pf growth 96h inconclusive
COc1ccc(CNc2cc(C)ccc2C)c(OC)c1OC	Pf growth 48h inconclusive (no result: Pf growth 96h)
O=C(Nc1ccccc1Br)c1cc(=O)c2ccccc2o1	Shiga inhibitor 99.4
COC(=O)N1CCC2CC1c1c(Cl)cccc12 (stereo not drawn)	none (no result: SARS PLP yeast, Shiga inhibitor, CHX counter, Pf growth 48h, Pf growth 96h)
COc1ccccc1NS(=O)(=O)c1cc(NC(=O)c2ccc(Cl)nc2)ccc1Cl	Pf growth 48h 1.7µM, Pf growth 96h 3.3µM
COC(=O)c1cc(-c2ccc(Br)cc2)on1	none (no result: Pf growth 48h)
COc1cc(OC)cc(C(=O)Nc2ccc(CN3CCCCC3)cc2)c1	Pf growth 48h inconclusive
COc1ccccc1C(=O)NC(=S)N1CCCc2ccccc21	Shiga inhibitor 164, CHX counter 48
C=CCOc1c(Br)cc(CNc2ccc(NC(=O)C(C)C)cc2)cc1OCC	Pf growth 96h 13.1µM
Cc1ccc(Nc2ncnc3nc[nH]c23)cc1Cl	Shiga inhibitor 63.5, CHX counter 50.0 (no result: Pf growth 48h)
O=C1NC(NS(=O)(=O)c2ccc(Cl)cc2)(C(F)(F)F)C(=O)N1Cc1cccnc1 (stereo not drawn)	none
CCC(=O)N1CCc2cc(S(=O)(=O)NCCC(=O)Nc3ccc(OC)cc3)ccc21	none
